Calb biofilm kill – clotrimazole potentiators killing Candida biofilms, primary screen, with clotrimazole, Alamar Blue | C. albicans biofilm + clotrimazole | inhibition, % at 6 µM | 0.14% of 85,000 active | AID 834, 2007;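 active = inhibition above 20%; inactive = inhibition below 20%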;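 also: preformed 24 hr biofilms exposed to compound for 48 hr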
LYP act – LYP phosphatase activators, primary screen, biochemical, DiFMUP fluorescence, 2 µM; activation, % at 2 µM; 0.11% of 96,000 active; AID 697, 2007; recombinant LYP; 0 = plate median, 100 = signal doubled;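 active = activation at 2 µM above a set limit, the mean plus 5 SD, cut at about 37% in these data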
sEH activator – soluble epoxide hydrolase activators, primary screen, biochemical, human sEH; purified human sEH enzymatic activity, activator screen; activation, % at 2 µM; 0.04% of 91,000 active; in the data active = activation above about 37%
sEH inh – soluble epoxide hydrolase inhibitors, primary screen, biochemical, human sEH. inhibition, % at 2 µM. recombinant human sEH enzymatic activity assay. AID 707, 2007. Bifunctional epoxide hydrolase 2 (Homo sapiens), P34913. 0.34% of 91,000 active; in the data active = inhibition above about 80%
LYP inh 2 – PTPN22 phosphatase inhibitors, primary screen, biochemical, DiFMUP fluorescence, 2 µM. Tyrosine-protein phosphatase non-receptor type 22 (Homo sapiens), Q9Y2R2. recombinant LYP catalytic domain. inhibition, % at 2 µM. 0.21% of 96,000 active. AID 640, 2007;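 active = inhibition at 2 µM at or above a set limit, the screen mean plus 3 SD, cut at about 24% in these data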
BAP1 block – inhibitors of BAP1 deubiquitinase, primary screen, biochemical, Ub-AMC fluorescence, kinetic | Ubiquitin carboxyl-terminal hydrolase BAP1 (Homo sapiens), Q92560 | recombinant BAP1, Ub-AMC hydrolysis fluorescence kinetic; stronger effect = lower value | calls only at 20 µM | 0.48% of 72,000 active;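 active = activity remaining at or below 50% of control, provided the compound also passes the data quality filters; inactive = the rest, including low values that fail the filters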
BAP1 inh conf – BAP1 deubiquitinase inhibitors, hit retest, confirmation, orthogonal assay, biochemical, Ub-ethyl ester substrate, HPLC readout; purified BAP1, Ub-ethyl ester hydrolysis; stronger effect = lower value; % of control activity, % at 20 µM; 8% of 310 active; shares compounds with BAP1 block;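 active = percent of control activity at or below 60%; inconclusive = HPLC trace unusable from injection failure or solvent front hiding peaks; inactive = the rest, plus ubiquitin peak ratio over a set limit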
LYP act confirm – retest of PTPN22 activators, confirmation, biochemical, DiFMUP fluorescence, single concentration; shares compounds with LYP act; Recombinant LYP, activation; zero set by plate's median compound well; activation, % at 2 µM; 100 tested, under 10 active; call rule not given here
A number is an active result. In the library only some 0.79% were active in any assay of this set; here they are far more common.

`Cc1cc(S(=O)(=O)N2CCN(c3ccccc3C)CC2)ccc1F` gave Calb biofilm kill inactive, LYP act inactive, sEH activator inactive, sEH inh inactive, LYP inh 2 inactive, BAP1 block active and BAP1 inh conf inactive.
O=C(O)CCn1[nH]c(=O)c2ccccc2c1=O was read as Calb biofilm kill inactive, LYP act 37, sEH activator inactive, sEH inh inactive, LYP inh 2 inactive and LYP act confirm inactive.
`CC(=O)C1=C(C)NC(SCC(=O)c2cc(Cl)ccc2Cl)=C(C#N)C1c1ccco1` (stereo not drawn) gave Calb biofilm kill inactive, LYP act inactive, LYP inh 2 inactive, BAP1 block active and BAP1 inh conf inactive.
For O=C(c1ccccn1)N(Cc1cc2ccccc2[nH]c1=O)C1CCCCC1 the results were Calb biofilm kill inactive, LYP act 41, sEH activator inactive, sEH inh inactive, LYP inh 2 inactive, BAP1 block inactive and LYP act confirm inactive.
Screening CCOC(=O)c1c(NC(=O)c2cccs2)sc(C)c1CC returned Calb biofilm kill inactive, LYP act inactive, LYP inh 2 inactive, BAP1 block active and BAP1 inh conf 59.
For N#Cc1c(/N=C/c2ccco2)oc(-c2ccccc2)c1-c1ccccc1 the results were Calb biofilm kill inactive, LYP act inactive, sEH activator inactive, sEH inh inactive, LYP inh 2 inactive, BAP1 block active and BAP1 inh conf inconclusive.
For COc1cc2nc(SCC(N)=O)n(CCC3=CCCCC3)c(=O)c2cc1OC the results were Calb biofilm kill inactive, LYP act 41, sEH activator inactive, sEH inh inactive, LYP inh 2 inactive, BAP1 block inactive and LYP act confirm inactive.
Cn1c(=O)c2c(nc(N3CCCC3)n2CCCc2ccccc2)n(C)c1=O was read as BAP1 block inactive.
COC(=O)c1ccc(NC(=O)c2c(-c3ccccc3Cl)noc2C)cc1 was read as BAP1 block inactive.
Screening COc1cccc(C(=O)NCc2n[nH]c(=S)n2-c2ccccc2)c1 returned BAP1 block inactive.
Screening Cc1cc(S(=O)(=O)N2CCN(c3c(C)cccc3C)CC2)ccc1F returned Calb biofilm kill inactive, LYP act inactive, sEH activator inactive, sEH inh inactive, LYP inh 2 inactive and BAP1 block inactive.
COC(=O)[C@H](Cc1ccccc1)NC(=O)NCc1ccc(S(N)(=O)=O)cc1 was read as Calb biofilm kill inactive, LYP act 44, LYP inh 2 inactive, BAP1 block inactive and LYP act confirm inactive.
`CC1(C)Cc2c(C#N)c(SCc3ccccc3)nc(N3CCOCC3)c2CO1` gave Calb biofilm kill inactive, LYP act inactive, LYP inh 2 inactive, BAP1 block active and BAP1 inh conf inactive.
COc1ccccc1NC(=O)c1nc[nH]c1C(=O)Nc1ccccc1OC was read as Calb biofilm kill inactive, LYP act inactive, sEH activator inactive, sEH inh inactive and LYP inh 2 inactive.
COc1cc(-c2nnc(SCC(=O)c3ccc4ccccc4c3)o2)cc(OC)c1OC was read as BAP1 block inactive.
`CN(C)c1ccc(/C=C/C=C2/SC(=S)N(c3ccccc3)C2=O)cc1` gave LYP act 40, sEH activator inactive, sEH inh inactive, LYP inh 2 inactive and LYP act confirm inactive.
Screening O=C(CCn1[nH]c(=O)c2ccccc2c1=O)N1CCOCC1 returned Calb biofilm kill inactive, LYP act inactive, sEH activator inactive, sEH inh inactive and LYP inh 2 inactive.
`CCOC(=O)c1c(NC(=O)c2ccc(C(=O)OC)cc2)sc2c1CCCC2` gave BAP1 block inactive.

Screens (PubChem BioAssay)
